LGR2 antag = inhibitors of bursicon-induced LGR2 CRE-luciferase signal, primary screen, cell-based, HEK293, CRE-luciferase reporter, bursicon stimulation. AID 720647, 2013. inhibition, % at 9.99 µM. bursicon-stimulated, 4 h. Drosophila bursicon receptor LGR2 (rickets). actives 0.35% (n = 380,000);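 active = drop in luminescence signal, shown as inhibition above about 50% in the replicate tests, limit read from the data, passing the limit was not always enough; inconclusive = probably only some replicates passing the limit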;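 also: agonist challenge used bursicon conditioned medium at about half maximal strength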
PAX8 reporter = inhibitors of PAX8-driven TPO luciferase reporter, primary screen, RMG-I cells, single concentration; SteadyGlo, 24 h; inhibition, % at 12.6 µM; actives 1.2% (n = 360,000); AID 652154, 2013;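 active = mean replicate inhibition at least 60% with every replicate also reaching 60%; inconclusive = only one of the two criteria is met; inactive = mean below 60% and not all replicates reaching 60%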;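 also: luciferase light reporting Pax8 driven TPO promoter activity; plate controls were median of neutral control wells for no effect and mitoxantrone controls for full effect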
EWS-Fli block = EWS/Fli-driven NR0B1 reporter inhibitors, primary screen, A673 cells, NR0B1 luciferase, luminescence, MLPCN library; actives 0.67% (n = 350,000); viability-normalised; inhibition, % at 12.6 µM;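 active = mean inhibition of at least 50% after viability correction, with every replicate also passing that limit; inconclusive = mean reaches 50% but only one of two replicates passes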;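 also: firefly luciferase signal divided by Alamar Blue viability fluorescence both relative to DMSO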
TRPM1 prom inh = inhibitors of MITF-dependent TRPM1 promoter reporter, primary screen, cell-based, SK-MEL-5, single point, luciferase; SK-MEL-5 TRPM1 promoter luciferase, 24 h; inhibition, % at 12.5 µM; actives 0.83% (n = 330,000); AID 488899, 2010;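 active = mean inhibition across replicates of 60% or more, whatever share of single replicates reaches that level; inconclusive = some that reach 60%, reason not given; inactive = mean inhibition across replicates below 60%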
EBV LMP1 NFkB = EBV LMP1-driven NF-kappaB luciferase reporter inhibitors, primary screen, cell-based, luminescence, single point; actives 0.69% (n = 350,000); LMP1-induced NF-kappaB luciferase reporter cells; AID 504558, 2011; inhibition, % at 12.5 µM; in the data active = inhibition above about 41%; inconclusive = no clear call, values can overlap the other calls;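 also: 0% = neutral control wells and 100% = reference inhibitor control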
Shn3 inh set2 = reduction of Shn3 3'UTR firefly luciferase signal, primary screen, Schnurri-3 inhibitor project, cell-based, Clone20 osteoblasts, set 2; Clone20 osteoblast Shn3 3'UTR firefly luciferase, 24 h; inhibition, % at 12.5 µM; actives 0.52% (n = 360,000); AID 588674, 2011;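 active = mean inhibition of at least 75% with every replicate also reaching 75%; inconclusive = mean inhibition at least 75% but some replicate below; inactive = mean inhibition below 75%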;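 also: 0% = median of neutral control wells and 100% = pilot-screen positive control compound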
Starred values were filed as active, the others as inactive. Most compounds without a hit are left out; they make up all but 2.2% or so of the library.

For O=C1C(SCCO)=C(SCCO)C(=O)c2ccccc21 the results were LGR2 antag 19, PAX8 reporter 114*, EWS-Fli block 64*, TRPM1 prom inh 111*, EBV LMP1 NFkB 59* and Shn3 inh set2 93*.
For C[C@@H](NC(=O)C[C@@H]1CC[C@H]2[C@@H](COC[C@H](O)CN2C(=O)Nc2cc(Cl)cc(Cl)c2)O1)c1ccccc1 the results were LGR2 antag 5, PAX8 reporter 18 and EWS-Fli block 13.
COc1cc(NC(C)CCCNC(C)C)c2ncccc2c1OC (configuration not stated) was read as LGR2 antag -6, PAX8 reporter 30, EWS-Fli block -34, TRPM1 prom inh 31, EBV LMP1 NFkB 6 and Shn3 inh set2 11.
For COc1ccccc1C#Cc1ccc2c(c1)O[C@H](CN(C)Cc1cccnc1)[C@H](C)CN([C@@H](C)CO)S2(=O)=O the results were LGR2 antag 18, PAX8 reporter 87* and EWS-Fli block 12.
Screening CC(C)C1CC(CCNCc2ccc(N(C)C)cc2)(c2ccccc2)CCO1 (configuration not stated) returned LGR2 antag -19, PAX8 reporter 29, EWS-Fli block 15, TRPM1 prom inh 73*, EBV LMP1 NFkB 5 and Shn3 inh set2 1.
N#C[C@H]1[C@@H](c2ccc(-c3ccccc3)cc2)[C@@H](CO)N1S(=O)(=O)Cc1ccccc1 was read as LGR2 antag 22, PAX8 reporter 9 and EWS-Fli block 4.
C[C@@H]1CCCCO[C@@H](CN(C)Cc2ccc(C(F)(F)F)cc2)[C@@H](C)CN([C@@H](C)CO)C(=O)c2cc(NS(=O)(=O)c3ccc(Cl)cc3)ccc2O1 was read as LGR2 antag 4, PAX8 reporter 91* and EWS-Fli block -9.
CCc1c(C)nc2ncnn2c1NCCc1ccccc1 was read as PAX8 reporter 6, TRPM1 prom inh 15, EBV LMP1 NFkB 20 and Shn3 inh set2 60.
For CCCOc1ccc(NC(=O)c2c(-c3ccccc3)noc2C)cc1 the results were LGR2 antag -8, PAX8 reporter -8, EWS-Fli block -7, TRPM1 prom inh -4, EBV LMP1 NFkB 10 and Shn3 inh set2 -8.
`Cc1cc(=O)oc2c(C)c(OCC(=O)N(C)C)ccc12` gave LGR2 antag 1, TRPM1 prom inh 0, EBV LMP1 NFkB 42* and Shn3 inh set2 6.
For O=C(Nc1ccccc1F)N[C@H]1CC[C@@H](CCNC(=O)C2CCC2)O[C@H]1CO the results were LGR2 antag 16, PAX8 reporter 6 and EWS-Fli block 2.
Screening CCC[C@@H](CN[C@@H](CNC)[C@H](C)CC)NCC1CCC(C(C)(C)C)CC1 (some centres not stated) returned LGR2 antag 8, PAX8 reporter 93*, EWS-Fli block 56*, TRPM1 prom inh 100*, EBV LMP1 NFkB -18 and Shn3 inh set2 80.
For Nc1ncnc(Sc2ncccn2)c1[N+](=O)[O-] the results were LGR2 antag inconclusive, PAX8 reporter 1, EWS-Fli block 16, TRPM1 prom inh 79*, EBV LMP1 NFkB -57 and Shn3 inh set2 -13.
For COCC#Cc1ccc2c(c1)O[C@H](CN(C)S(=O)(=O)c1cccc(F)c1)[C@@H](C)CN([C@H](C)CO)S2(=O)=O the results were LGR2 antag inconclusive and EWS-Fli block 18.
For Cc1ccc(C(=O)N/C(=C\c2ccc(-c3ccc(Cl)cc3)o2)C(=O)NCCCN(C)C)cc1 the results were LGR2 antag -12, PAX8 reporter 13, EWS-Fli block 14, TRPM1 prom inh 86*, EBV LMP1 NFkB -1 and Shn3 inh set2 1.
CN(C)CCCNc1nc2sc3c(c2c(=O)n1CCc1ccccc1)CCCCC3 was read as PAX8 reporter -10, EWS-Fli block 19, TRPM1 prom inh 65*, EBV LMP1 NFkB -4 and Shn3 inh set2 5.
